In PubChem BioAssay (NCI) one finds growth data, which are given here for 35 molecules.

Where “and” joins values, the source holds several entries; their conditions need not be identical. Equal values may be shown once. The panel holds about 83,000 compounds, 20% with a hit somewhere; the sample as a whole holds those more often.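 96-well plates, one dose, 48 hours. Percent growth reported; active if below 10.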 Calls of active or inactive are those of the source.

The subject of this experiment is MDA-MB-468 breast. The experiment is described as follows: NCI-60 one-dose screen, 48 h (100 = growth as untreated, 0 = no growth, -100 = all killed). Conditions: 10 µM unless noted.
Turning to `COc1ccc(-c2cc(C(=O)N3N=C(c4ccc(N)cc4)CC3c3ccccc3)c3ccccc3n2)cc1` (stereo not given), the growth was 29.3% (inactive). For `N#CCC1CCCC1` the value was 97.4% (inactive); for `Cc1ccccc1-c1cc(Cc2ccc(F)cc2)c(=O)[nH]n1`, 109% (inactive); for `C=COCCCCCCCCCCCCCCCCCC`, 103% (inactive).

Turning to `C/C(=C\CCc1ccsc1)CC/C=C(\C)CCCN1CCC(CO)CC1`, the growth was -27.3% (active). As to `CCNc1nc(-c2ccc(Cl)c(OC)c2)c(-c2ccnc(NCCCNS(=O)(=O)c3ccc(Cl)cc3)n2)s1`, the growth was 63.3% (inactive). For `CC/C(=C(/c1ccc(Cl)cc1)c1ccc(OCCN(CC)CC)cc1)c1ccc(OC)cc1` the value was 38% (inactive); for `CCC(=O)Nc1ccc(-c2nc(-c3cccc(OC)c3)c(-c3ccnc(Br)c3)[nH]2)cc1`, 38.9% (inactive); for `CC(C)C[C@@H](NC(=O)[C@@H](Cc1ccccc1)NC(=O)c1cnccn1)B1Oc2ccc(C[C@H](NC(=O)[C@H](Cc3ccc4c(c3)OB([C@@H](CC(C)C)NC(=O)[C@@H](Cc3ccccc3)NC(=O)c3cnccn3)O4)NC(=O)[C@@H](N)CC3CCC4OB([C@@H](CC(C)C)NC(=O)[C@@H](CC5CCCCC5)NC(=O)C5CNCCN5)OC4C3)C(=O)NCCCC[C@@H]3NC(=O)[C@@H](Cc4ccccc4)NC(=O)[C@H](CC(=O)O)NC(=O)CNC(=O)[C@H](CCCNC(=N)N)NC3=O)cc2O1` (stereo not given in full), -41.5% (active). As for `Cn1c(SC(C(=O)Nc2ccc(F)cc2)c2ccccc2)nc2ccccc2c1=O` (stereo not given), the figure is 99.6% (inactive); as for `COC(=O)[C@]1(C)CCC[C@]2(C)[C@H]3C[C@@H]4[C@H]5[C@@H]6CC/C(=N\OCC/C(N)=N/O)[C@H]5[C@@]3(CC[C@H]21)CC4(C(C)C)O6`, 64.1% (inactive). As for `Cc1cc(NC(=O)Nc2cc(Cl)ccc2C)no1`, the figure is 105% (inactive); as for `O=C1NCCS(=O)(=O)/C1=C\C=C\c1cccc(C(F)(F)F)c1`, 17.9% (inactive).

For `COc1ccc2c(c1)cn1c3ccc(O)cc3nc(N)c21`, the growth was 14.2% (inactive). For `O=c1cc(-c2nccc3c2[nH]c2ccccc23)c2cc(Cl)ccc2o1`, the growth is 2.37% (active). As for `Cn1c(=O)c2c(ncn2CCC(=O)Nc2ccc(F)cc2)n(C)c1=O`, the figure is 106% (inactive); as for `CNC(=O)c1cc(Oc2ccc(NC(=O)Nc3ccc(Cl)c(SC)c3)c(F)c2)ccn1`, 13.6% (inactive); as for `CCCCN(CCCC)CC(CN(CC)CC)OC(=O)Nc1ccccc1` (stereo not given), 90% (inactive). With `C[C@H]1[C@H](C)CC[C@]2(C(=O)N3CCN(C)CC3)CC[C@]3(C)C(=CC[C@@H]4[C@@]5(C)C/C(=C/c6cccnc6)C(=O)C(C)(C)[C@@H]5CC[C@]43C)[C@H]12`, the growth is -83.2% (active). As for `C#CC(O)c1ccccc1` (stereo not given), the figure is 110% (inactive). As for `O=[N+]([O-])c1ccc(NC2CCCCC2)nc1`, the figure is 110% (inactive) and 99.8% (inactive); as for `NC(=S)N/N=C/c1ccc(N)cc1`, 106% (inactive).

`CCN(CC)S(=O)(=O)c1ccc(-c2nc(C(Cl)Cl)nc3cc(-c4ccc(F)cc4)nn23)cc1`: the growth was -31.9% (active). For `CC1=C(C(=O)Nc2ccc(F)cc2)C(c2ccccc2)C2=C(CC(C)(C)CC2=O)N1` (stereo not given) the value was 67.7% (inactive); for `NC(=S)N/N=C/c1ccc(Cl)s1`, 98.8% (inactive); for `Cn1cc(-c2csc(-c3c[nH]c4ccc(F)cc34)n2)c2ccnc(Cl)c21`, 15% (inactive). For `Nc1ncc(C#Cc2cncc(NC(=O)c3cccc(C(F)(F)F)c3)c2)c2cccnc12` the value was 92.5% (inactive); for `C=C1c2c(C)nn(-c3ccc(O)cc3)c2N(C)C23C[C@@H]1C1(C)c4c(C)nn(-c5ccc(O)cc5)c4N(C)C(C)(C[C@H]12)C3` (stereo not given in full), -5.71% (active); for `Cc1ccc(NC(=O)c2ccc(CN3CCN(C)CC3)cc2)cc1Nc1nc(-c2cccnc2)cs1`, 25.5% (inactive). For `CCCCCCCCCC[N+](C)(C)C` the value was -31.3% (active); for `CCOc1ccccc1CN1CCc2nc3cc(C(C)(C)C)[nH]n3c(=O)c2C1`, 105% (inactive). With `CCOc1ccc(-c2nc3ccc(-c4nc5ccc(N6CCN(C)CC6)cc5[nH]4)cc3[nH]2)cc1`, the growth was -85.2% (active). As for `O=C(Oc1ccc[nH]c1=O)c1cccc(Cl)c1`, the figure is 89.8% (inactive); as for `CC1(C)OC(=O)C(=Cc2ccc(C#N)cc2)C(=O)O1`, 91.7% (inactive) and 96.1% (inactive); as for `O=C(CN1CCN(c2cc(=O)n(-c3ccccc3)c3ccccc23)CC1)Nc1ccc([N+](=O)[O-])cc1`, 62.1% (inactive).
